Test results: PubChem BioAssay (NCATS)
Results filed as inconclusive are left out. Activity calls are given as the source filed them. Calls come from the whole dose curve; as a rule, active = well fitted curve in the direction sought with a large enough effect; inconclusive = small, poorly fitted or top-dose-only effect, or another doubt; inactive = no such curve, though single readings can be large; an effect the other way counts as inactive or inconclusive.

Experiments:
[1] = NS1 protein of Zika virus - qHTS assay to identify small molecule inhibitors in human HEK 293 cells (AID 1347053); note: series mostly up to about 46 µM; nearly all actives have a fitted effect of over 55% in size
Procedure, shortened: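 HEK 293; 20 h pre-culture, 37 C/5% CO2; cpd 1 h pre-infection; ZIKV MR766, MOI = 0.5, 24 h, 37 C; TR-FRET NS1 readout (two anti-NS1 Abs); norm. to no-virus vs infected.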

[2] = qHTS of pediatric cancer cell lines to identify multiple opportunities for drug repurposing: Primary screen for TC32 cells (AID 1347089); note: nearly all actives have a fitted effect of over 60% in size
Procedure, shortened: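 qHTS, TC32, 48 h drug treatment, CellTiter-Glo luminescence as a proxy for metabolically active cells; primary top concentration 46 µM (MIPE 11-pt, NPC 8-pt); confirmatory 11-pt.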

[3] = qHTS of pediatric cancer cell lines to identify multiple opportunities for drug repurposing: Primary screen for SJ-GBM2 cells (AID 1347091)
Procedure, shortened: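 Eight- or eleven-point concentration series, 48 h treatment at 37 degrees C in growth media; readout CellTiter-Glo luminescence. Potency and efficacy were taken from the concentration-response curves.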

[4] = qHTS of pediatric cancer cell lines to identify multiple opportunities for drug repurposing: Primary screen for A673 cells (AID 1347092); note: nearly all actives have a fitted effect of over 45% in size
Procedure, shortened: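 Luminescence from CellTiter-Glo, taken after 15 min at room temperature, served as the proxy for metabolically active cells following 48 h treatment. Both potency and efficacy were taken from curves fitted to the titration data.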

Measured: Potency

Cc1cc(C(C)(C)C)c(O)c(C(C)(C)C)c1
inactive: all assays above

CC(=O)O[C@H]1CC[C@@]2(C)C(=CC[C@@H]3[C@@H]2CC[C@]2(C)C(C(C)=O)=CC[C@@H]32)C1
inactive: all assays above

CCCCCN(CCCOC)C(=O)C(CCC(=O)O)NC(=O)c1ccc(Cl)c(Cl)c1 (stereo unspecified)
inactive: all assays above

C1=CC2C3C=CC(C3)C2C1 (stereo unspecified)
inactive: all assays above
